Screens from PubChem BioAssay.
Measles CPE = compounds protecting cells from measles virus cytopathic effect, primary screen, measles RdRp inhibitor project, single point, MLSMR library, absorbance; Measles virus-infected cells, CPE protection; protection (pct of control), % at 4 µM; 1.5% of 140,000 active; in the data active = protection mostly above about 24%, no sharp cut-off; inactive = mostly below about 26%
IL1B NFkB pot = enhancers of NFkB p65 translocation in HUVEC – imaging, IL-1B stimulus, high-content imaging, primary screen. activation, % at 2 µM. 0.3% of 94,000 active. HUVEC IL-1B NFkB p65 nuclear translocation imaging;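 active = activation above 40%, about the mean plus 3 SD, also judged a hit on visual image review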;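 also: percent activation is computed from the nuclear over cytoplasmic p65 intensity ratio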
IL1B NFkB inh = inhibitors of IL-1B driven NFkB p65 nuclear import, primary screen, imaging, HUVEC, IL-1B stimulus, high-content imaging; HUVEC IL-1B NFkB p65 nuclear translocation imaging; inhibition, % at 2 µM; 0.43% of 94,000 active;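 active = inhibition above about 30% together with a positive call from visual inspection of the well image, limit read from the data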;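 also: nuclear over cytoplasmic p65 intensity ratio measured by imaging; 0% = IL-1B stimulated DMSO wells and 100% = unstimulated DMSO wells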
HUVEC tox IL1B = cytotoxicity in IL-1B stimulated HUVEC, primary screen, cytotoxicity control for IL-1B NFkB translocation project, imaging, Hoechst nuclear count, IL-1B stimulus; HUVEC cell count loss; 0.41% of 94,000 active; cell count reduction, % at 2 µM;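 active = cell count reduction more than 3 SD above the screen-wide mean, cut at about 70% in these data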;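 also: normalized per plate to untreated control cells as the no-loss baseline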
The depositor's hits bear a star; nt = no result given. Most compounds without a hit are left out; they make up all but 2.1% or so of the library.

SMILES	Measles CPE	IL1B NFkB pot	IL1B NFkB inh	HUVEC tox IL1B
CCCCOC(=O)C1C2C=CC3(CN(CCc4ccccc4)C(=O)C13)O2 (stereo not given)	3.3	2.1	-2.1	-36.4
O=S(=O)(c1ccc2nc(COc3ccc(Cl)cc3Cl)[nH]c2c1)N1CCOCC1	52.6*	-6.9	6.9	-3.1
COc1cc(S(=O)(=O)N2CCCCC2)ccc1NC(C)=O	51.7*	1.6	-1.6	11.6
Cc1ccc(S(=O)(=O)Nc2cccc(NC(=O)CN3CCCCC3)c2)cc1	63.2*	-8.1	8.1	-1.6
CCOc1ccccc1C(=O)Nc1cccc(-c2nnc(-c3ccccc3)o2)c1	26.7	3.9	-3.9	-13.9
CC(C)(C)C(=O)Nc1nnc(Cc2ccccc2)s1	16.0	41.7*	-41.7	-25.7
O=C(NCNC(=O)c1ccccc1)c1ccccc1	4.9	11.2	-11.2	80.9*
O=S(=O)(Nc1ccc(Cc2ccncc2)cc1)c1cccs1	45.8*	7.6	-7.6	-14.4
O=C(c1cccc(OC(F)F)c1)N1CCN(c2ncccn2)CC1	4.8	15.0	-15.0	18.6
CC(OC(=O)CCCc1nc2ccccc2s1)C(N)=O (stereo not given)	28.9*	2.7	-2.7	10.1
NNc1nc2c(F)cc(F)cc2s1	3.7	nt	nt	nt
Cc1ccc(C)c(C(C)NC(=O)c2ccccc2Br)c1 (stereo not given)	14.9	nt	nt	nt
Cc1nc2ncnn2c(C)c1CCC(=O)NCCc1ccccc1	100.4*	-10.6	10.6	4.1
O=C(c1cccs1)N1CCN(C(=O)C(c2ccccc2)c2ccccc2)CC1	7.9	-39.5	39.5*	0.3
O=C(CSc1nnc(Cc2cc(=O)[nH]c(=O)[nH]2)n1-c1ccccc1)NCC1CCCO1 (stereo not given)	10.7	-14.7	14.7	92.8*
COc1ccc(-c2cc(C(F)(F)F)c3c(=O)n(-c4ccccc4)[nH]c3n2)cc1	9.5	6.1	-6.1	-1.2
N#CC1=C(N)OC2=C(C(=O)CCC2)C1c1ccsc1 (stereo not given)	4.0	27.2	-27.2	-25.1
COc1ccc(-c2c(C)n([O-])c(C)c(-c3ccccc3)[n+]2=O)cc1OC	88.9*	-5.2	5.3	2.5
O=C(c1cccs1)N1CCN(S(=O)(=O)c2ccccc2)CC1	23.0	-10.3	10.3	21.5
O=C(NCCC(=O)N1CCN(c2ncccn2)CC1)c1ccccc1	31.9*	-10.8	10.8	21.6
CCNc1nc(N)nc(Oc2ccc(OCCOc3ccc(Cl)cc3Cl)nn2)n1	6.4	13.8	-13.8	-7.8
Cn1c(N)c(C(=O)COC(=O)c2cccc(S(=O)(=O)N3CCCCC3)c2)c(=O)n(C)c1=O	7.7	nt	nt	nt
CCCN(CCC)CC(O)CN(c1ccccc1)S(=O)(=O)c1ccc(C)cc1 (stereo not given)	9.9	-3.7	3.7	-4.0
COc1ccc(NC(=O)CCN2CCC(C)CC2)cc1	10.8	5.0	-5.0	-46.7
N#CC1=C(N)OC2=C(C(=O)CCC2)C1c1ccccc1 (stereo not given)	33.8*	6.6	-6.6	3.9
SMILES	Measles CPE	IL1B NFkB pot	IL1B NFkB inh	HUVEC tox IL1B
Cc1ccc(N(CC(O)COCc2ccco2)S(=O)(=O)c2ccc(C)cc2)cc1 (stereo not given)	46.4*	17.3	-17.3	-15.8
COC(=O)c1ccc2c(c1)C(C)(C)C(/C=C/c1ccc(OC)c(OC)c1OC)=[N+]2C	0.5	-36.6	36.6*	-2.2
O=S(=O)([O-])CCC[n+]1c(SCCCS(=O)(=O)O)sc2ccc(Cl)cc21	35.5*	nt	nt	nt
CCC1=NN2C(=N)/C(=C/c3c(C)nn(-c4ccccc4)c3Cl)C(=O)N=C2S1	71.3*	nt	nt	nt
CC(=O)C1=C(O)C(=O)N(CCc2c[nH]c3ccccc23)C1c1cccc(O)c1 (stereo not given)	24.8*	-7.0	7.0	1.5
CCN(CC)CCNc1nc(-c2ccccc2)nnc1C(F)(F)F	42.8*	1.1	-1.1	-5.7
CCOc1ccc(N(CC(=O)N2CCN(c3ccccc3)CC2)S(=O)(=O)c2c(C)noc2C)cc1	11.2	-5.0	5.0	0.0
Cc1cccc(S(=O)(=O)c2c(N)n(/N=C/c3ccccc3)c3nc4ccccc4nc23)c1	59.5*	21.9	-21.9	10.2
c1ccc2c(c1)ccc1nnc(SCc3ccc4c(c3)OCO4)n12	32.3	9.8	-9.8	-8.1
CC(C#N)Sc1nc2ccccc2c(=O)n1-c1ccccc1 (stereo not given)	7.2	nt	nt	nt
Cc1ccsc1C(=O)Nc1cccc(S(=O)(=O)N(C)C)c1	6.9	nt	nt	nt
Cc1cc(Nc2ccc(F)c(Cl)c2)n2ncnc2n1	4.4	nt	nt	nt
Cc1c(NC(=O)c2cccc(F)c2)c(=O)n(-c2ccccc2)n1C	4.2	2.1	-2.1	76.6*
CCOC(=O)c1c(C)c(C(=O)NC2CCCCC2)c(C)n1CC	22.0	154.5*	nt	7.1
COc1ccc(S(=O)(=O)Nc2cc(C)cc(C)n2)c2ccccc12	3.3	13.1	-13.1	-7.9
COc1ccccc1-n1nnnc1SCc1cc2c(cc1Br)OCO2	3.0	5.5	-5.5	-28.2
Clc1ccc(SCc2cn3ccsc3n2)cc1	56.5*	39.0	-39.0	-14.6
COc1ccc(N(CC(=O)N2CCN(c3ccccc3)CC2)S(=O)(=O)c2c(C)noc2C)cc1	41.0*	12.1	-12.1	8.3
O=C(NCc1cccs1)C1CCCN(S(=O)(=O)c2cnc[nH]2)C1 (stereo not given)	9.7	10.2	-10.3	3.0
c1cncc(-c2noc(CC3CCCCC3)n2)c1	9.4	-3.5	3.5	1.0
Cc1ccc(S(=O)(=O)/N=C2/NC(=O)/C(=C/c3cccnc3)S2)cc1	5.5	-8.4	8.4	-3.4
Cc1ccc(-c2nc3sc4c(c3c(=O)n2N)CCCC4)cc1	8.3	18.3	-18.3	9.5
CCN(CC)C1=CC2=CC(=C(C#N)C#N)CCC2CC1 (stereo not given)	38.9*	nt	nt	nt
COc1ccc(N(CC(=O)NN=C2CCCC2)S(=O)(=O)c2ccccc2)cc1	44.0*	-9.7	9.7	33.6
CCN(CC)S(=O)(=O)c1cc(C(=O)Oc2ccccc2OC)ccc1OC	0.7	4.3	-4.3	-4.6
SMILES	Measles CPE	IL1B NFkB pot	IL1B NFkB inh	HUVEC tox IL1B
N=c1c(-c2nc3ccccc3[nH]2)cc(C(=O)c2cccs2)nn1-c1ccc(Cl)cc1	nt	-8.0	8.0	-11.8
Cc1c(NS(=O)(=O)c2cccc(C(=O)NCc3ccncc3)c2)c(=O)n(-c2ccccc2)n1C	5.9	42.1*	-42.1	8.0
COC(=O)C(C)Sc1ncnc2c1c(-c1ccccc1)cn2-c1ccc(OC)cc1 (stereo not given)	2.8	nt	nt	nt
COC(=O)C1CCN(C(c2cc(OC)c(OC)c(OC)c2)c2sc3nc(C)nn3c2O)CC1 (stereo not given)	34.3*	nt	nt	nt
Clc1ccc(-c2nc3ccccc3n2OCc2ccccc2)cc1	39.2*	-6.1	6.1	-58.6
Cc1cc(C)cc(N2C(=O)CN(Cc3sccc3C)C2=S)c1	45.6*	nt	nt	nt
CCCn1c(SCC(=O)Nc2cc(S(=O)(=O)N3CCOCC3)ccc2Cl)n[nH]c1=O	9.4	nt	nt	nt
C=CCn1c(SCC(=O)NCc2ccc3c(c2)OCO3)nc2scc(-c3ccccc3)c2c1=O	8.9	-3.1	3.1	-11.9
Cc1ccccc1OCc1nc2ccc(S(=O)(=O)N3CCOCC3)cc2[nH]1	17.1	-3.3	3.3	-6.0
Cc1cc(C)c(-n2nnnc2SC(C)C)c(C)c1	3.7	nt	nt	nt
COc1ccc(C(=O)c2ccc(OC)c(OC)c2)cc1OC	6.2	0.9	1.2	9.4
